Assay results: publication PMC4336329 (PLoS ONE, 2015)
About 14,000 (4.5%) of roughly 310,000 compounds showed an effect of 50% or more. Effects have a minus sign here. Many of the other results were omitted from the sample, so strong results are more common in it than they were.

Target: human ether-à-go-go-related gene (hERG) potassium channel (human, UniProt Q12809)
Assay: primary screen, population patch clamp on CHO cells stably expressing hERG; higher = less effect of the substance
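Further: peak tail current of the secondary pulse compared with the same well before compound.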

Sequence of human ether-à-go-go-related gene (hERG) potassium channel (Q12809 whole entry, looked up): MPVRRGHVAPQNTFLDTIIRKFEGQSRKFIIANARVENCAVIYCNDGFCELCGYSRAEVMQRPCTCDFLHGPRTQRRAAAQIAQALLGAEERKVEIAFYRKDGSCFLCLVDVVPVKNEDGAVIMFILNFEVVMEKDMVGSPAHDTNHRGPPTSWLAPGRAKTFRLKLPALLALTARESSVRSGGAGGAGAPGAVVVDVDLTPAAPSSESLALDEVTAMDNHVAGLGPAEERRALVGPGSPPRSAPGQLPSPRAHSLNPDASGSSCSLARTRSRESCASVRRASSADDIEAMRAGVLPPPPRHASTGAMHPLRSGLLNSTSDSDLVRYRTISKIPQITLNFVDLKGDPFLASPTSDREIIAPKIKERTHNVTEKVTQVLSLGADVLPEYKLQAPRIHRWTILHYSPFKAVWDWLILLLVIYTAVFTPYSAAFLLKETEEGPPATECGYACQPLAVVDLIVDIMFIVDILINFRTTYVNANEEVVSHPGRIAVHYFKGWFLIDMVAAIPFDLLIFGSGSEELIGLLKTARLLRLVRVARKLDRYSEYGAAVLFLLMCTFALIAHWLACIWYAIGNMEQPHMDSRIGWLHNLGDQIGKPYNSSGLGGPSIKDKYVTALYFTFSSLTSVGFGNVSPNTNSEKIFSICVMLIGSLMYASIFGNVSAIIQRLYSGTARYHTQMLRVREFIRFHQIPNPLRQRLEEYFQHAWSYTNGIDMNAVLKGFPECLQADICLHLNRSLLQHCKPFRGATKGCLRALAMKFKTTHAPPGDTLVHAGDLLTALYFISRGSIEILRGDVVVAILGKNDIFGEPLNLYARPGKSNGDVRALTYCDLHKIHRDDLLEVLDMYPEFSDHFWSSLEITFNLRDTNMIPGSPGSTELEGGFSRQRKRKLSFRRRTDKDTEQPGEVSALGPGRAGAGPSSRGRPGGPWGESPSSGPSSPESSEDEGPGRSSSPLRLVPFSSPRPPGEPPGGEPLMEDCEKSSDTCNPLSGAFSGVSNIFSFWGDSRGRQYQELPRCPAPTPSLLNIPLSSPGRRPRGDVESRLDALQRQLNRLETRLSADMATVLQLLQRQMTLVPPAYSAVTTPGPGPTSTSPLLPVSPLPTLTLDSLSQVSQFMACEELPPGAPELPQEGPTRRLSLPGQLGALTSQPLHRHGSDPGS

SMILES	hERG current change (%, negative = inhibition) at 10uM [%]
COc1ccc(NC(=S)NC(NC(=O)CF)C(Cl)(Cl)Cl)cc1[N+](=O)[O-] (centres unmarked)	15
COc1ccc(CCN2CC(C(=O)NCCc3ccc(F)cc3)CCC2=O)cc1 (centres unmarked)	-22
CC1CCN(C(=O)COc2ccc(S(=O)(=O)N3CCOCC3)cc2)CC1	-1.39
COCCN(Cc1ccccc1)C(=S)Nc1ccc(OC(F)F)cc1	-69.8
CC(=O)OCCN(Cc1ccccc1)Cc1ccc2c(c1)OCO2	-10.8
CC1CC(C)CN(CCCNC(=O)Cc2c(C(=O)O)n(C)c3ccccc23)C1 (centres unmarked)	-15.9
CCOC(=O)C1CCN(S(=O)(=O)c2ccc3c(c2)CCN3C(=O)C2CCC2)CC1	14.1
CCC(C(=O)OCCOCCN(CC)CC)c1ccccc1 (centres unmarked)	1.01
Cc1cccc(NC(=O)COc2coc(CN3CCN(Cc4ccccc4)CC3)cc2=O)c1	-65
Cn1c2c(c(=O)[nH]c1=O)C(c1ccc(O)cc1)C1=C(N2)c2ccccc2C1=O (centres unmarked)	-5.73
CCOc1cc(CNC(CC)CO)ccc1OCC(=O)Nc1cccc(C(F)(F)F)c1 (centres unmarked)	-68.3
Cl.Fc1ccc(Nc2nc(N3CCOCC3)c3ccccc3n2)cc1	-2.91
COc1ccc(Cl)cc1NC(=O)c1ocnc1C	10.1
Cc1ccc(NC(=O)/C(=C\c2cccs2)NC(=O)c2ccccc2)cc1	-3.84
COc1ccc(NC(=S)NC23CC4CC(CC(C4)C2)C3)cc1OC	3.45
COc1ccc(NC(=O)CSc2c(C)n[nH]c2C)cc1	-7.52
COc1ccc(C(CNC(=O)Nc2ccc(Cl)cc2)N2CCN(C)CC2)cc1 (centres unmarked)	-24.5
O=C(C[n+]1ccccc1)c1ccc(Cl)cc1.[I-]	10
CCOC(=O)c1cnn2c(C)cc(-c3ccccc3)nc12	-10.4
S=c1[nH]c2ccccc2o1	18
O=S(=O)(O)c1cccc(N=Nc2c(O)ccc3ccccc23)c1	16.4
O=C(CCNC(=O)c1ccc([N+](=O)[O-])cc1)Nc1ccccc1N1CCOCC1	-64.3

SMILES	hERG current change (%, negative = inhibition) at 10uM [%]
COC(=O)c1ccc(CN2CCCC(C(=O)Nc3cccc(-n4cccn4)c3)C2)cc1 (centres unmarked)	-27.4
Cc1ccc(-c2nc(CS(=O)CC(=O)N3CCN(c4ccccc4)CC3)c(C)o2)cc1 (centres unmarked)	-31.3
O=C(NCCCl)C1Cc2c(ccc3ccccc23)O1 (centres unmarked)	7.97
COc1ccc(N2CCN(C(CNC(=O)C(C)(C)C)c3cccnc3)CC2)cc1 (centres unmarked)	-36.7
CCCCOP(=O)(c1ccc(N(C)C)cc1)C(O)c1ccc(C(C)C)cc1 (centres unmarked)	-13
Cc1oc2c(c(=O)c1C)C(=O)CC(c1ccccc1)C2 (centres unmarked)	-23.7
CCCCN(CCCC)C(=O)CSc1nnc(-c2cc(OC)c(OC)c(OC)c2)o1	-58.5
N#Cc1sc2nc(-c3cccs3)cc(-c3ccc(Cl)cc3)c2c1N	-2.05
CCC(NC(=O)NCCCn1ccnc1)(C(F)(F)F)C(F)(F)F	8.18
Cc1ccc(-c2noc(CCC(=O)NCCCN3CCN(c4cccc(Cl)c4)CC3)n2)cc1	2.45
Cc1cc(C)c2c(CN3CCN(Cc4ccc5c(c4)OCO5)CC3)cc(=O)oc2c1	-75.4
COc1ccc(-c2nc(CN3CCC(c4ccccc4)CC3)c(C)o2)cc1OC	-37.7
COc1ccc(OCCC(=O)Nc2ccccc2)cc1	-6.83
CSc1ccccc1OCc1cc(C(=O)N2CCN(C3CCCC3)C(=O)C2)no1	-34.8
CCOC(=O)CSC1=N/C(=C\c2ccc(OC)c(OC)c2)C(=O)N1C	-69.7
O=C(CN1CCOCC1)NCCc1ccccc1	16.4
COc1ccccc1-c1nnc2sc(COc3ccc(F)cc3)nn12	-74
O=C(NCC(O)c1ccccc1)c1cccc(S(=O)(=O)N2CCOCC2)c1 (centres unmarked)	-18.1
Cc1cccc(C)c1OCC(O)CN1CCC(CN2C(=O)c3cccc4cccc(c34)C2=O)CC1.Cl (centres unmarked)	-76.2
COc1ccc(NC(C)=O)cc1S(=O)(=O)N1CCN(C(=O)c2ccccc2F)CC1	-7.16
COc1ccc(C(=O)O)nc1C	5.78
CCN(CC(=O)N1CCCCCC1)S(=O)(=O)c1ccc(Cl)cc1	-13.5
